From PubChem
The list is not random: actives were taken first. Their share in the collection is about 1.8%.
GLP1R ag = qHTS of GLP-1 Receptor Agonists. Glucagon-like peptide 1 receptor (Homo sapiens), P43220. HEK293 GLP-1R CRE-luciferase, luminescence, 4-6 h; cells express a hypersensitive GLP-1R form. Potency, µM (titrated, usually from 45.6 µM), actives largely listed as activators. 380,000 compounds, 0.007% hits. AID 624172, 2012
Target sequence (P43220 whole entry, looked up): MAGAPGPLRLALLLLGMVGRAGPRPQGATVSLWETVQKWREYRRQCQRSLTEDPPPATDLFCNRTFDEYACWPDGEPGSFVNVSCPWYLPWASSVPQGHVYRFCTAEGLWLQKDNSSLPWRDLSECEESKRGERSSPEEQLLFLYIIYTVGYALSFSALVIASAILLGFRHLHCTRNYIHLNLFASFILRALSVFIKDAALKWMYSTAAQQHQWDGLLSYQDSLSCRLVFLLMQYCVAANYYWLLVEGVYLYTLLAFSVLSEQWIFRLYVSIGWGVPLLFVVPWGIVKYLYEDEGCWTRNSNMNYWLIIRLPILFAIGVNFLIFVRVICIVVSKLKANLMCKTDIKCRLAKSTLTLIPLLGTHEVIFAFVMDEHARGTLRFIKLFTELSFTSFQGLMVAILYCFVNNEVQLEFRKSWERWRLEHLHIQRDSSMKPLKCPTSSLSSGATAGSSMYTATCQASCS
GLP1R inv ag = qHTS of GLP-1 Receptor Inverse Agonists (Inhibition Mode) | AID 624417, 2012 | Glucagon-like peptide 1 receptor (Homo sapiens), P43220 | HEK293 GLP-1R CRE-luciferase, luminescence, 24 h; GLP-1R form is constitutively active | 410,000 compounds, 1.6% hits | Potency, µM (titrated, usually from 38.3 µM), most hits filed as inhibitors; further: nearly all actives have a fitted effect of over 55% in size
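Luminescence readout: a drop in cAMP-driven luciferase signal flags inverse agonism at a constitutively active GLP-1R stably expressed in HEK293. Compound exposure lasted 24 hr at 37 deg C, 5% CO2.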
HEK293 tox = qHTS of GLP-1 Receptor Inverse Agonists: Cytotox Screen; HEK293 cAMP-luciferase reporter cells, luminescence, 24 h; Potency, µM (doses to about 38.3 µM), hits mostly inhibitors; 410,000 compounds, 0.13% hits; AID 624418, 2012;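 further: loss of luciferase light is scored as toxicity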
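Compound-treated cells are incubated 24 hr at 37 deg C under 5% CO2 after a 12 hour attachment period, then luciferase detection reagent is added and luminescence is measured following 12 min at room temperature; lowered signal indicates toxicity.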
PTHR1 agonist = qHTS for PTHR1 Agonists: Primary Screen; Potency, µM (doses to about 115 µM), usual class: activators; 410,000 compounds, 0.075% hits; HEK293 GP2 PTHR1 cells, GloSensor cAMP luminescence, 1 h; further: nearly all actives have a fitted effect of over 55% in size
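HEK-293-derived GP2 cells expressing PTHR1 and a GloSensor cAMP reporter, 3,000/well, plated overnight, given luciferin plus IBMX (each 0.5 mM as added) for 1 h at 37 °C, then compound for 1 h at 37 °C. Luminescence was read after 15 min at room temperature.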
TSHR antag = Antagonists of the Thyroid Stimulating Hormone Receptor: HTS campaign; activity change, negative = inhibition, % at 11.5 µM; 330,000 compounds, 0.2% hits; Thyrotropin receptor (Homo sapiens), P16473; TSHR-expressing cells, TSH-stimulated cAMP HTRF, 2 h; hits give low values;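 active means activity change below a set negative limit, meaning inhibition stronger than a set level, cut at about -70% in these data; inconclusive means activity change between two set negative limits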
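Cell-based HTRF cAMP assay; TSHR cells + compound, TSH EC80 (4nM final), 2 h, 37 deg C. Lysis with anti-cAMP cryptate and cAMP-d2, 30 min RT, read 665/620 nm.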
Each line names hits and unclear results; the compound was inactive in the other large screens. Unless noted, the call rests on the fitted dose curve; in most records, active means well fitted curve in the direction sought with a large enough effect; inconclusive means small, poorly fitted or top-dose-only effect, or another doubt; inactive means no such curve, though single readings can be large; an effect the other way counts as inactive or inconclusive.

COc1ccc(C(=O)NC2CCCN(Cc3ccc(Cl)cc3)C2)c(OC)c1 (centres undefined)	GLP1R inv ag 7.94µM
Cc1cc(C)c2nc(N(CCCN(C)C)C(=O)C3=COCCO3)sc2c1	GLP1R inv ag 4.5µM, HEK293 tox inconclusive
CN1C2CCC1CC(NC(=O)CSCc1ccc(Cl)cc1Cl)C2 (centres undefined)	GLP1R inv ag 7.1µM
COCCN1CCN(c2cc(-c3ccccc3)nc3cc(-c4cccc(F)c4)nn23)CC1	GLP1R inv ag 7.94µM
Cc1ccc(C)c(OCC(O)CN2CCc3ccccc3C2)c1C (centres undefined)	GLP1R inv ag 8.9µM
CCOc1ccc(N(C(C)C(=O)NCCSc2ccc(Cl)cc2)S(C)(=O)=O)cc1 (centres undefined)	GLP1R inv ag inconclusive (no result: TSHR antag)
CCOc1ccc(-c2nc(CNC(=O)NC3CCCCC3)c(C)o2)cc1	none (no result: GLP1R ag, TSHR antag)
O=C(Cn1cc(SCc2ccc(C(F)(F)F)cc2)c2ccccc21)N1CCCCCC1	GLP1R inv ag 7.1µM (no result: GLP1R ag, TSHR antag)
CN(Cc1ccccc1)c1ccc(-c2nc(-c3ccccn3)no2)cc1[N+](=O)[O-]	none (no result: GLP1R ag, TSHR antag)
Cc1ccc(-c2nnc(CSc3nnc(COc4cccc5ccccc45)n3-c3ccccc3)o2)cc1	GLP1R inv ag 11µM
Nc1nc(NC2CC2)c2ncn([C@H]3C=C[C@@H](CO)C3)c2n1	none (no result: GLP1R inv ag, HEK293 tox, PTHR1 agonist, TSHR antag)
Cc1cc(O)c2c(O)c3c(O)cccc3cc2c1	none (no result: GLP1R inv ag, HEK293 tox, PTHR1 agonist, TSHR antag)
O=C(CSc1ncnc2c1nnn2Cc1ccccc1)NC1CCCC1	none
CN(C)c1ncnc2c1ncn2C1OC(CO)C(O)C1O (centres undefined)	none
CCc1nc2c(cnn2-c2ccc(Cl)cc2)c(=O)n1-c1ccc(OC)cc1	GLP1R inv ag 11µM
Cc1cc(C)c2sc(N(CCCN(C)C)C(=O)c3ccc(S(=O)(=O)N(C)Cc4ccccc4)cc3)nc2c1	GLP1R inv ag 11µM, HEK293 tox inconclusive
CCc1ccccc1NC(=O)Nc1cc(C(=O)NCc2ccccc2OC)ccc1N1CCCC1	none (no result: GLP1R ag, TSHR antag)
COCCNC(=O)Cn1c(=O)c2cccn2c2ccc(F)cc21	none (no result: GLP1R ag, TSHR antag)
CCOc1ccc(S(=O)(=O)Nc2ccc(-c3ccc(N4CCCC4)nn3)cc2)cc1	none (no result: GLP1R ag, TSHR antag)
O=C(O)c1ccc(N/N=C/c2c[nH]c3ccccc23)cc1	GLP1R inv ag 5.6µM
O=C(c1ccc(Br)cc1)C(CN1CCOCC1)c1ccccc1 (centres undefined)	GLP1R inv ag inconclusive, HEK293 tox inconclusive
O=S(=O)(Nc1ccc(-c2ccc(N3CCCCC3)nn2)cc1)c1ccc(OC(F)(F)F)cc1	GLP1R inv ag 11µM (no result: GLP1R ag, TSHR antag)
Cc1nc2ccccc2c2oc(C(=O)Nc3ccc(C(C)C)cc3)cc12	GLP1R inv ag 7.94µM
CCOC(=O)Cn1c(=O)n(C2CCCCC2)c2nc(-c3ccc(CC)cc3)nc(C(N)=O)c21	none (no result: TSHR antag)
COc1cccc(N2C(=O)C(CC(=O)Nc3ccc(F)cc3)N(CCC3=CCCCC3)C2=O)c1 (centres undefined)	GLP1R inv ag 10µM, HEK293 tox inconclusive (no result: GLP1R ag, TSHR antag)
COC(=O)C=CC(=NNc1ccccc1)c1ccccc1	GLP1R ag inconclusive, GLP1R inv ag 7.94µM (no result: TSHR antag)
Cc1cccc(C(=O)Nc2nnc(S(=O)(=O)N3c4ccccc4CC3C)s2)c1 (centres undefined)	GLP1R inv ag inconclusive (no result: GLP1R ag, TSHR antag)
CN(C)CCCN(C(=O)c1ccc(S(=O)(=O)N2CCCCCC2)cc1)c1nc2cc3c(cc2s1)OCO3	GLP1R inv ag 10µM (no result: TSHR antag)
CCOc1ccccc1C(=O)NCC(c1cccs1)S(=O)(=O)c1ccc(F)c(C)c1 (centres undefined)	none (no result: GLP1R ag, TSHR antag)
O=C(NCC12CC3CC(CC(C3)C1)C2)c1nn2c(c1Cl)NC(c1ccco1)CC2C(F)(F)F (centres undefined)	GLP1R inv ag 4µM
CCOc1cc(/C=N/N=C/c2ccc(O)c(OCC)c2)ccc1O	none
COc1cn(CC(=O)Nc2ccc(C)cc2)c(CN2CCCCC2)cc1=O	none (no result: GLP1R ag, TSHR antag)
Cc1ccc2c(c1)-c1c(ssc1=S)C(C)(C)N2C(=O)c1ccco1	none
Cc1cccc(NCC(=O)N/N=C\c2c[nH]c3ccccc23)c1	GLP1R inv ag 10µM, HEK293 tox inconclusive
CC(C)(C)NC(=O)CSc1ncnc2c1nnn2Cc1ccccc1Cl	GLP1R inv ag 4µM
CCOc1ccc(NS(=O)(=O)c2cccc(C(=O)NCC3(N(C)C)CCCCC3)c2)cc1	GLP1R inv ag 10µM
COc1cc(CCC(=O)NCc2ccc3c(c2)CCN3C(=O)c2ccccc2)cc(OC)c1OC	none (no result: GLP1R ag, TSHR antag)
CCOC(=O)C1CCN(C(=O)C2CCN(S(=O)(=O)c3c(C)noc3/C=C/c3ccc(C)cc3)CC2)CC1	GLP1R inv ag inconclusive (no result: TSHR antag)
CC1(CC(=O)N/N=C/c2ccc(OCc3ccc(Cl)cc3Cl)cc2)OCCCO1	GLP1R inv ag 8.9µM
Cc1ccc(-c2cc3c(nn2)-c2ccccc2C3=O)cc1	GLP1R inv ag 1.4µM
CN1/C(=C\C(=S)Nc2ccccc2)C(C)(C)c2ccccc21	GLP1R inv ag 11µM, HEK293 tox inconclusive
C[C@H](/C=C/[C@H](C)C(C)(C)O)[C@H]1CC[C@H]2/C(=C/C=C3C[C@@H](O)C[C@H](O)C3)CCC[C@]12C	none (no result: GLP1R inv ag, HEK293 tox, PTHR1 agonist, TSHR antag)
Cc1cccc(OCC(=O)OCc2cc(=O)n3nc(C4CC4)sc3n2)c1	none (no result: GLP1R ag, TSHR antag)
COc1ccc(NC(=O)NNC(=O)COc2ccc(Cl)cc2C)cc1OC	none
Cc1ccc(Sc2c([N+](=O)[O-])c(=O)n(C)c3ccccc23)cc1	TSHR antag -73
O=C(Nc1ccc(F)c(Cl)c1)N1CC=C(c2c[nH]c3ccccc23)CC1	none (no result: GLP1R ag, TSHR antag)
COc1ccccc1N1CCN(S(=O)(=O)c2cc(C)sc2C)CC1	GLP1R inv ag 10µM
O=C(CN(c1ccc(Cl)cc1)S(=O)(=O)c1ccccc1)N/N=C/c1ccco1	GLP1R inv ag inconclusive
O=S(=O)(Nc1cccc2c1CCCC2)c1cccc(C(F)(F)F)c1	GLP1R inv ag 10µM
COCCNc1oc(/C=C/c2ccc(F)cc2)nc1C#N	none (no result: GLP1R ag, TSHR antag)
COC(=O)c1ccc(OC)c(CN2CCCN(Cc3ccc(F)cc3)S2(=O)=O)c1	GLP1R inv ag 10µM
C[C@@H]1CN([C@H](C)CO)C(=O)Cc2cc(NS(=O)(=O)c3ccc(F)cc3)ccc2O[C@H]1CN(C)Cc1ccc(C(=O)O)cc1	none
CCCCCC1CC(=O)N(Cc2ccccc2)C(=O)N1 (centres undefined)	none
COc1cc(C(=O)N2CCN(CCc3ccccn3)CC2)cc(OC)c1OC	none (no result: GLP1R ag, TSHR antag)
